# In PubChem BioAssay (NCI):
# The panel holds about 83,000 compounds, 20% with a hit somewhere; the sample as a whole holds those more often.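 For each line, cells grew in 96-well plates with the test compound present at a single concentration for 48 hours.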 Unmarked numbers belong to inactive results. Calls of active or inactive are those of the source. The calls were made as follows: active = growth percent below 10; inactive = the rest.
# Tested on: HL-60(TB) leukemia
# Experiment: NCI-60 one-dose screen, 48 h (100 = growth as untreated, 0 = no growth, -100 = all killed)
# Conditions: 10 µM unless noted
row,Structure (SMILES),growth
1,O=C(N/N=C/c1ccncc1)c1ccc(C(F)(F)F)nc1Nc1cccc(C(F)(F)F)c1,-16.7% (active)
2,FCOC(C(F)(F)F)C(F)(F)F,96.1%
3,CCn1cc(C(=O)NNC(=S)Nc2ccc(C)cc2)c(=O)c2ccc(C)nc21,94.5%
4,Cn1c(=O)n(C)c2cc(CNCCNc3ccnc4cc(Cl)ccc34)ccc21,35.4%
5,CCc1ccc2c(c1)N(CCO)C1=C(C(=O)OC1)C2c1ccccc1 (stereo not given),94.9%
6,OCC1OC(n2cnc3c(Cl)ncnc32)CC1O (stereo not given),121%
7,COc1cc2cc3c(=O)n4c(cc5cc(OC)ncc54)c(=O)n3c2cn1,89.3%
8,CNC(=O)c1cc(Oc2ccc(NC(=O)c3nc(S(C)(=O)=O)sc3-c3ccc(F)cc3)cc2)ccn1,27.2%
9,NC(=N\N=C/c1ccc(O)cc1)/C(N)=N\N=C/c1ccc(O)cc1,25.9%
10,C(=N\Nc1nnc2n1N=C(c1ccccc1)CS2)/c1ccc(OCc2ccccc2)cc1,97.6%
11,CCCCCCCCCCCC(=O)[O][Sn]([CH2]CCC)([CH2]CCC)[CH2]CCC,-44.1% (active)
12,Fc1ccc(Cc2ccc(F)cc2)cc1,103%
13,O=C1/C(=C/c2ccc([N+](=O)[O-])o2)Oc2ccc(Br)cc21,43.2%
14,CCCCCCCCCc1ccc(OCCOCCOCCOCCOCCOCCOCCOCCOCCO)cc1,-40.9% (active)
15,Cc1ccc(C)c2c1CCC2C(C)C (stereo not given),108%
16,COc1ccc(CNCCCN2C(=O)c3ccc4c5c(ccc(c35)C2=O)C(=O)N(CCCNCc2ccc(OC)c(OC)c2OC)C4=O)c(OC)c1OC,-61.3% (active)
17,CCN(CC)c1ccc(/C=N/NC(=O)CSc2nc3ccccc3c(=O)n2CCc2ccc(S(N)(=O)=O)cc2)c(O)c1,-18.7% (active)
18,O=C1c2cccc3cc([N+](=O)[O-])cc(c23)C(=O)N1CCN1CCCC1,-54.1% (active)
19,CC(C)c1ccc(S(=O)(=O)NC(=O)NC2CCCC2)cc1,90.8%
20,Cc1cnc(C(=O)Nc2nc3ccc(S(=O)(=O)Nc4ccc(C5(C(F)(F)F)CC5)cc4)cc3[nH]2)cn1,-25.1% (active)
